# Compound activity from PubChem.
# CHT block – inhibitors of human choline transporter CHT | B-score at 10 µM | CHT-expressing cells, membrane potential dye, choline response; active compounds read low | actives 0.86% (n = 310,000) | AID 488975 | Q9GZV3;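 active = B-score over 3 SD under the library average, and starting fluorescence ratio not unusually high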;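 note: choline stimulus applied at its EC90 after an EC20 pre-addition; B-score computed on integrated fluorescence ratio after choline addition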
# EP2 modulator – modulators of human EP2 prostaglandin E2 receptor | actives 0.83% (n = 260,000) | AID 940 | P43116 | EP2-expressing cells, cAMP HTRF FRET, PGE2 co-stimulation | induction, % at 25 µM;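 active = compounds whose cAMP rise, as percent of the full-agonist control response, exceeds 60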;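 note: rat C6 glioma line stably carrying human EP2 under a CMV promoter; the protocol text gives 20 µM as final concentration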
# Target sequence (P43116 whole entry, looked up): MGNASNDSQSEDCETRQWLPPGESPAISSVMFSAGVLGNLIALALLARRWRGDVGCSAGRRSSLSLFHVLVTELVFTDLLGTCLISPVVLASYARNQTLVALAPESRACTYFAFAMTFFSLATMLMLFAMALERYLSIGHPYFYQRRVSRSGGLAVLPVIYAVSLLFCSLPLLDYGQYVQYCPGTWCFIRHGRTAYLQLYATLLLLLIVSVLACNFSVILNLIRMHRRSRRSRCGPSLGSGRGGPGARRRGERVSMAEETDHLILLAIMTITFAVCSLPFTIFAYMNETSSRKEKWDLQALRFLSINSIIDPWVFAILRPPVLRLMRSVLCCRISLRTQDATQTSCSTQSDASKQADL
# CHT allo act – allosterically activates the human high affinity choline transporter; Q9GZV3; CHT-expressing cells, membrane potential dye, choline EC20; active compounds read high; LV-AA mutant CHT in HEK293 cells; B-score at 10 µM; actives 0.49% (n = 310,000);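 active = initial fluorescence not abnormally high and integrated response B-score, plate-corrected, over 3 SD above library mean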
# PGE2 EP2 inh – inhibitors of human EP2 prostaglandin E2 receptor. P43116. C6 glioma cells expressing human EP2, cAMP TR-FRET; cells stimulated with saturating PGE2. inhibition, % at 25 µM. actives 0.52% (n = 260,000);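 active = percent inhibition above 40 after rounding to a whole number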;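 note: rat C6 glioma host cells with rolipram phosphodiesterase inhibitor present; the protocol text gives 20 µM as final concentration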
# Hits are given with their value; i = inactive; nt = not tested or not shown; ! = a repeat was not active. Shown are actives, neighbours in structure and some others; about 2% of the full set was active somewhere.
SMILES,CHT block,EP2 modulator,CHT allo act,PGE2 EP2 inh
NCCc1ccc(O)c(O)c1,i,i,i,i
Cc1nn2c(NC(C)C)c3c(nc2c1-c1ccccc1)CCC3,i,i,i,i
CN1CCN(CC(C)(C)NS(=O)(=O)c2ccc(Cl)cc2)CC1,i,i,i,i
c1ccc([C@H](c2cccc3c2ccc2ccccc23)[C@H](c2ccccc2)c2cccc3c2ccc2ccccc23)cc1,nt,i,nt,41
Nc1ccc(N(S(=O)(=O)c2ccccc2)S(=O)(=O)c2ccccc2)c(Cl)c1,nt,i,nt,43.8
CCCCCCCCCCn1c2c(c(=N)c3c1CCC3)CCC2,i,i,16,i
COC(=O)[C@@H]1O[C@H](SCCN)[C@@H](O)[C@H](O)[C@H]1O,nt,i,nt,50
O=C(NCc1ccccn1)Nc1ccc(Br)cc1Cl,i,nt,i,nt
Cc1cc(CSC(=N)N)c(CSC(=N)N)cc1C,i,i,11.8,i
COc1ccc(-c2cc(C(=O)NC3CCCC3)c3ccccc3n2)cc1,i,nt,i,nt
COCCNc1c(C)c(C)nc2cc(-c3ccc(OC)c(OC)c3)nn12,nt,i,nt,i
Cc1cccc(OCC(=O)Nc2ccc(C(=O)Nc3ccccc3C(=O)O)cc2)c1C,-5.58,nt,i,nt
O=C(CSCc1ccc(Cl)cc1)Nc1cc([N+](=O)[O-])ccc1O,-8.15,i,i,i
O=C(Nc1ccccc1)C1=C(c2ccccc2)S(=O)(=O)CCS1(=O)=O,nt,i,nt,46
CCc1nnc(NS(=O)(=O)c2ccc(NC(=O)c3cccc4ccccc34)cc2)s1,i,i,i,i
Cc1ccc(OCCCN2C(=O)C(=O)c3cccc(C)c32)cc1,i,63.5,i,i
CC(=O)c1ccc(NC(=O)C2(c3ccccc3)CC2(Cl)Cl)cc1 (stereo unspecified),i,i,i,i
COc1ccccc1N(C(=O)c1cncc(Br)c1)c1nc(-c2ccc(C)cc2)cs1,i,64,i,i
CCOC(=O)c1cc2sccc2n1Cc1ccccc1,i,63,i,i
CCC(C)c1ccccc1OCC(=O)Nc1c[nH]c(=O)[nH]c1=O (stereo unspecified),nt,i,nt,i
CC1(C)[C@@H]2CC[C@@]1(CS(=O)(=O)Nc1ccccc1)C(=O)C2,nt,i,nt,50.6
CN(C)c1ccc(C(=O)c2ccc(N(C)C)c3ccccc23)cc1,i,i,10,nt
Cc1cc(NC(=O)CSc2nc3cc4c(cc3cc2C)OCO4)no1,nt,i,nt,i
NC(=O)c1c(NC(=O)C2CC(c3ccccc3O)=NO2)sc2c1CCCC2 (stereo unspecified),nt,i,nt,i
Cc1cc2c(C)ccc(C)c2nc1SCC(=O)c1cccs1,i,63,i,i
SMILES,CHT block,EP2 modulator,CHT allo act,PGE2 EP2 inh
COCCn1c2ccccc2n2c(=O)n(CC(=O)N3CCCC3)nc12,nt,i,nt,i
c1ccc(SC(Sc2ccccc2)c2ccc3c(c2)OCO3)cc1,nt,i,nt,41.5
Cc1ccc(S(=O)(=O)NC(=NC(C)C)c2ccccc2)cc1,i,i,i,i
Cc1onc(-c2ccccc2Cl)c1C(=O)OCc1cnc(Cl)s1,i,64.1,i,i
Cc1cc(C(F)F)n2nc(C(=O)Nc3ccc(S(=O)(=O)N4CCCCCC4)cc3)nc2n1,i,i,i,i
CCOC(=O)c1cc(OC(=O)c2ccccc2)n(-c2ccccc2)n1,i,61.7,i,i
C#CCCN1CCN(Cc2cn(CC(=O)N3CCOCC3)c3ccccc23)CC1,nt,i,nt,i
CCN(c1ccccc1)S(=O)(=O)c1ccc(F)cc1C,i,62,i,i
Cc1ccc(NC(=O)CN(C)C(=O)COC(=O)COc2ccc(C#N)cc2)cc1,i,nt,i,nt
Cn1nnnc1SCC(=O)N1CCN(S(=O)(=O)c2ccccc2)CC1,i,i,i,i
CCc1nn(CC(=O)NC(C)(C)C)c(=O)c2cc3occc3n12,nt,i,nt,nt
CCOC(=O)CSc1nc(C2CCCCC2)nc2ccccc12,nt,65.5,nt,i
Cc1cc(C)c2[nH]c(=O)c(C(c3nnnn3Cc3ccc(F)cc3)N3CCCCCC3)cc2c1 (stereo unspecified),nt,69,nt,i
c1ccc(CN2CCOCC2)cc1,i,i,i,i
CCn1c(SCC(=O)N2CCc3ccccc3C2)nnc1C1CC1,nt,i,nt,i
CC1(c2ccccc2)CC(C)(C)N(C(=O)CSc2nnc(N)s2)c2ccccc21 (stereo unspecified),i,i,i,i
O=C(NC1CCCCCC1)C(=O)NC1CC1,i,nt,i,nt
COc1cc(C(=O)NC(=S)Nc2cc(-c3nc4ccc(C)cc4o3)ccc2C)cc(OC)c1OC,nt,i,nt,i
CCOc1nc(CC(C)C)c2c(c1C#N)CC(C)(C)OC2,i,62,i,i
COc1cccc(N2CCN(C(c3cc4cccc(C)c4[nH]c3=O)c3nnnn3C3CCCC3)CC2)c1 (stereo unspecified),nt,i,nt,i
CCOC(=O)Cc1[nH]nc2c1C(c1ccc(OC)c(OC)c1)C(C#N)=C(N)O2 (stereo unspecified),nt,i,nt,i
CC(=O)O[C@H]1CC[C@@]2(C)C(=CC[C@H]3[C@@H]4CC[C@H](C5(C)OCCO5)[C@@]4(C)CC[C@@H]32)C1,i,nt,i,nt
O=C(O)CC(Cc1ccccc1)c1ccc2c(c1)OCO2 (stereo unspecified),i,i,i,nt
Oc1ccccc1/C=N/Nc1ccnc(SCc2ccccc2)n1,i,i,i,i
CCCc1ccc(S(=O)(=O)N2CCN(Cc3ccco3)CC2)cc1,i,nt,i,nt
SMILES,CHT block,EP2 modulator,CHT allo act,PGE2 EP2 inh
COC(=O)c1ccccc1NC(=O)CSc1nc(-c2ccco2)cc(C(F)(F)F)n1,i,65!,i,i
O=C(CCSc1nc(-c2ccc3c(c2)OCO3)cc(C(F)(F)F)n1)NC1CCCC1,nt,i,nt,i
CC1(C)CC(Nc2ccc(Nc3ccccc3)cc2)CC(C)(C)N1,i,i,i,59.6!
Cc1ccc(C2=NC(C(F)(F)F)(C(F)(F)F)c3c(n(-c4ccc(F)cc4)c(=O)[nH]c3=O)N2)cc1,i,i,i,i
CCCC(=O)Nc1ncnc2c1ncn2[C@@H]1O[C@@H]2COP(=O)(O)O[C@H]2[C@H]1OC(=O)CCC,i,108.7,i,i
CC[n+]1c(/C=C2/Sc3ccc(OC)cc3N2C)ccc2cc(OC)ccc21,nt,i,nt,123
Fc1ccc(Cn2cccc2C2=NC(c3ccccc3)CO2)cc1 (stereo unspecified),i,61.2,i,i
Cc1nn(CC(=O)Nc2ccccc2F)c(=O)c2cc3sccc3n12,nt,i,nt,nt
CCCN1C2CCCC1CC(NC(=O)Nc1c(C)cccc1C)C2 (stereo unspecified),nt,i,nt,i
COc1ccc2c(c1)C(c1ccncc1)=NNC(c1ccc(Br)cc1)=N2,nt,i,nt,i
Cc1ccc2c(C(=O)CN3CCC(C(N)=O)CC3)c(C)[nH]c2c1,i,nt,i,nt
CCCc1nc(SCC(=O)Nc2nc(C)c(C)s2)c2ccccc2n1,nt,63.5,nt,i
Cc1ccc(C(=O)Nc2ccccc2C(=O)NCc2cccnc2)cc1,i,nt,i,nt
Cc1ccc(Nc2nc(N)c([N+](=O)[O-])c(NCc3ccccc3)n2)cc1,i,74,i,i
Nc1ccc(-c2cccs2)cc1,nt,i,nt,i
O=c1[nH]c(N2CCCC2)nc2c1CCN(Cc1ccc3ccccc3n1)C2,nt,i,nt,nt
Cc1ccc(N(CC(=O)N/N=C/c2cc(C)n(-c3ccccc3C)c2C)S(C)(=O)=O)cc1,-6.99,i,i,i
CCN1/C(=C/c2ccc3cc(C)ccc3[n+]2CC)Sc2cc(C)ccc21,nt,i,nt,80
CN(C1=C(NC(=O)c2ccccc2)C(=O)c2ccccc2C1=O)C1CCS(=O)(=O)C1 (stereo unspecified),i,i,i,44.1
